Source: PubChem
ELG1 DNA repair – qHTS screen for small molecules that inhibit ELG1-dependent DNA repair in human embryonic kidney (HEK293T) cells expressing luciferase-tagged ELG1; HEK293T ELG1-luciferase reporter, luminescence, 16 h; DNA damage induced by 5-fluorouridine; Potency, µM (series often up to 46.1 µM), inactives show top-dose activity change, negative = inhibition, hits mostly inhibitors; 330,000 tested, 2.3% active; note: nearly all actives have a fitted effect of over 55% in size
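HEK293T cells expressing luciferase-tagged ELG1 (2,000/well) received 5-Fluorouridine plus compound or DMSO for 16 hr at 37 °C. Luciferase was read by ONE-Glo luminescence after 30 min at room temperature.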
DT40 TDP1 CPT – qHTS for Inhibitors of human tyrosyl-DNA phosphodiesterase 1 (TDP1): qHTS in cells in presence of CPT; chicken DT40 Tdp1-/-;hTDP1 cells + 20 nM CPT, ATP luminescence, 48 h; Potency, µM (titrated, usually from 46.2 µM), without a hit: at the highest dose activity change, negative = growth inhibition, actives largely listed as inhibitors; 420,000 tested, 12% active; AID 686979, 2013; note: nearly all actives have a fitted effect of over 55% in size
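Cell growth measured by CellTiter-Glo luminescence after a minimum 48 h, 37 C compound exposure with 20 nM CPT in Tdp1-knockout DT40 cells stably expressing hTDP1, seeded 400/well; qHTS titration format.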
VP16 counter – VP16 counterscreen qHTS for inhibitors of ROR gamma transcriptional activity; Drosophila S2 Gal4-VP16 UAS-luciferase, luminescence, 20 h; Potency, µM (titrated, usually from 53.6 µM), for the others: at the highest dose activity, negative = inhibition, most hits filed as inhibitors; 310,000 tested, 3.5% active;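 note: Gal4-VP16 expression switched on by copper sulfate through the metallothionein promoter; nearly all actives have a fitted effect of over 50% in size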
DT40 TDP1 no CPT – qHTS for Inhibitors of human tyrosyl-DNA phosphodiesterase 1 (TDP1): qHTS in cells in absence of CPT | DT40 Tdp1-/- hTDP1 cells, no CPT, ATP luminescence, 48 h | Potency, µM (titrated, usually from 46.2 µM), without a hit: at the top dose activity change, negative = growth inhibition, usual class: inhibitors | 420,000 tested, 15% active | AID 686978, 2013; note: nearly all actives have a fitted effect of over 55% in size
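Growth of hTDP1-complemented DT40 Tdp1-knockout cells is measured by ATP luminescence after at least 48 hr compound exposure at 37 °C, with DMSO substituting for the 20 nM CPT used in the parallel screen.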
12-LOX inh – Primary qHTS assay for inhibitors of human arachidonate 12S-lipoxygenase (ALOX12): Round 2; Polyunsaturated fatty acid lipoxygenase ALOX12 (Homo sapiens), P18054; purified 12hLO, xylenol orange hydroperoxide absorbance; Potency, µM (titrated, usually from 108 µM), inactives show top-dose activity change, negative = inhibition, most hits filed as inhibitors; 580,000 tested, 1.1% active; AID 1671190, 2021
Target sequence (P18054 whole entry, looked up): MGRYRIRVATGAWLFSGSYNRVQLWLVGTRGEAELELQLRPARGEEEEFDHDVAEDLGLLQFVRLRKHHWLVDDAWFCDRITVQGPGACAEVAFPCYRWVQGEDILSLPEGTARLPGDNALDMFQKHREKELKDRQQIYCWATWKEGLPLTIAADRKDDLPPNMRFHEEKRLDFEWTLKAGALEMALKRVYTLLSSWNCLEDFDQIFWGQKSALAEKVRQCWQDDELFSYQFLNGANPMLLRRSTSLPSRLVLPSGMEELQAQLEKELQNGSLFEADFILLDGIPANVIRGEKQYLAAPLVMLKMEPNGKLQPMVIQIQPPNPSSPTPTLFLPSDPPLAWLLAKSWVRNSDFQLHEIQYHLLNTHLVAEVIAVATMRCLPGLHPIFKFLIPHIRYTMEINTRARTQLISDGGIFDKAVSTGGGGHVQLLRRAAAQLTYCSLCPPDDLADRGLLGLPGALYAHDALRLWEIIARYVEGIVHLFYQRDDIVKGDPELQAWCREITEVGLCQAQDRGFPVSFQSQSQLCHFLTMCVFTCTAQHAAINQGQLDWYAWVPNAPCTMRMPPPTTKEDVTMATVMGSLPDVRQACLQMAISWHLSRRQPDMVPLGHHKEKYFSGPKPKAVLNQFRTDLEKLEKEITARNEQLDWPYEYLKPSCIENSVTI
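Purified human 12hLO (150 nM final) in 25 mM Hepes, 0.01% Triton X-100, pH 7.0 was preincubated 15 min at room temperature with compound. Then 40 uM arachidonic acid was added, 30 min. Hydroperoxide was read by Fe-XO absorbance ratio 573/405 nm.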
RORgamma inh – qHTS for inhibitors of ROR gamma transcriptional activity | 310,000 tested, 5.4% active | Nuclear receptor ROR-gamma (Mus musculus), P51450 | Drosophila S2 Gal4-RORgamma UAS-luciferase reporter, 20 h | Potency, µM (doses to about 53.6 µM), without a hit: top-dose activity change, negative = inhibition, actives largely listed as inhibitors; note: nearly all actives have a fitted effect of over 60% in size
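In this cell-based reporter format, copper sulfate (700 uM final) drives Gal4–ROR gamma fusion expression from a metallothionein promoter in Drosophila Schneider cells; compounds preincubated 1 hr, reporter read after 20 hr at ambient temperature.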
Active calls of the source: *; ? = inconclusive; / = not tested or not shown; [ ] = remark or other dose. An excerpt weighted towards active compounds, which were near 15% of everything screened. Calls come from the whole dose curve; as a rule, active = well fitted curve in the direction sought with a large enough effect; inconclusive = small, poorly fitted or top-dose-only effect, or another doubt; inactive = no such curve, though single readings can be large; an effect the other way counts as inactive or inconclusive. % is set by controls: 0 for no effect and ±100 for the full control effect; potency is the fitted concentration of half-maximal effect.

SMILES	ELG1 DNA repair	DT40 TDP1 CPT	VP16 counter	DT40 TDP1 no CPT	12-LOX inh	RORgamma inh
O=C(/C=C/c1ccc(Cl)cc1Cl)c1cc(Cl)ccc1O	/	/	/	/	-68.9%	/
CCN1CCN(Cc2ccc(NC(=O)c3cc(NC(=O)c4ccc5n[nH]nc5c4)cc(OC)c3)cc2C(F)(F)F)CC1	4.5%	11.9%	-4.0%	-7.2%	6.2%	-13.1%
O=C(NC(=S)NCc1ccco1)c1cccc(Cl)c1	14.2%	/	8.91µM*	/	?	6.31µM*
CCc1ccc(CN(Cc2ccco2)C(=O)c2ccc(OC)cc2)cc1	/	?	/	23.1µM*	-0.1%	/
COc1ccc(NC(=O)Cc2cc(OC)c(OC)c(OC)c2)cc1NS(C)(=O)=O	/	/	/	/	8.9%	/
Cc1cccn2c(=O)c(C=NCc3ccco3)c(Nc3ccc(SC(F)F)cc3)nc12	-1.9%	25.9µM*	-14.6%	?	?	0.5%
Cc1ccc(CNC(=O)NCc2ccccc2)cc1	?	-13.1%	2.5%	-0.1%	-14.3%	5.2%
CC(C)Nc1nc(-c2ccccc2CO)c2sccc2n1	/	?	/	-16.1%	-1.1%	/
CCSc1nnc2c(n1)[nH]c1c(C)cccc12	-7.2%	13µM*	?	12.6µM*	-5.8%	21.4%
C[N+](C)(C)c1ccc(/C=C/c2ccnc3ccccc23)cc1	/	0.794µM*	/	0.631µM*	/	/
CCCCNc1nc(C)nc2c1nc(-c1ccccc1)n2CCN1CCCCC1	/	/	-16.8%	/	/	14.1µM*
Cc1ccc(C(=O)Nc2cccc(C(F)(F)F)c2)cc1Nc1ccccn1	-28.9%	20.6µM*	0.9%	16.4µM*	?	33.8%
O=C(c1ccc(N2CCCCC2)c([N+](=O)[O-])c1)N1CCN(S(=O)(=O)c2ccccc2)CC1	-5.9%	?	/	?	?	/
Cc1ccc(-c2nc3ccccc3[nH]2)cc1NC(=S)NC(=O)c1ccccc1Br	?	?	-21.4%	14.6µM*	9.1%	-16.9%
CCN1CCN(Cc2ccc(NC(=O)c3cc(NC(=O)c4cncc(-c5cccs5)c4)cc(OC)c3)cc2C(F)(F)F)CC1	?	16.4µM*	?	7.31µM*	?	?
CC1(C(=O)Nc2ccc3c(c2)OCCO3)CCN1C(=O)C1(c2ccccc2)CC1 (centres undefined)	/	?	/	-27.3%	-12.3%	/
Cn1c(N=Nc2ccccc2)nc2ccccc21	?	8.2µM*	1.26µM*	7.31µM*	?	0.708µM*
Cc1ccc(S(=O)(=O)N2CCC(CC(=O)NCc3ccccc3)C2)cc1F (centres undefined)	/	/	/	/	-3.0%	/
COc1ccc(CC(=O)NCC2CCCN(Cc3ccc(OC(F)(F)F)cc3)C2)cc1 (centres undefined)	-9.4%	-0.4%	-20.0%	18.4µM*	-0.5%	32.5%
Cc1nc2c(-c3ccccc3)cnn2c(N)c1-c1ccccc1	?	-28.0%	?	?	21.4%	0.794µM*
CCOC(=O)C1=CN(Cc2ccco2)S(=O)(=O)N(CC)C1c1ccc(C(F)(F)F)cc1 (centres undefined)	5.1%	23.1µM*	/	16.4µM*	?	/
O=C(Cc1ccc2c(c1)CCC2)NC(c1ccc(F)cc1)c1cccs1 (centres undefined)	/	/	/	/	-26.6%	/
CC1=C(NCCc2ccccc2)CCC1=O	5.6%	20.6µM*	12.8%	20.6µM*	0.0%	2.1%
CCCC(=O)N1CCn2c(nnc2[C@@H]2C[C@@H](O)CN2Cc2ccccc2)C1	/	/	/	/	21.2%	/
O=C(CSc1ncc(-c2ccc(Br)cc2)o1)NC1CCCCC1	/	/	/	/	5.1%	/
SMILES	ELG1 DNA repair	DT40 TDP1 CPT	VP16 counter	DT40 TDP1 no CPT	12-LOX inh	RORgamma inh
O=C1N[C@H](CCC(=O)N2CCCC2)C(=O)Nc2ccccc21	/	/	/	/	8.1%	/
COc1ccc(C2CC(=O)c3c(C)nc(N4CCN(Cc5ccccc5)CC4)nc3C2)cc1OC (centres undefined)	?	11.6µM*	-7.6%	13µM*	0.0%	?
COc1ccc2c(c1)c(C(C(=O)O)N1C[C@H](C)C[C@H](C)C1)cn2CC(=O)O (some centres undefined)	/	/	/	/	-45.4%	/
O=C1Nc2ccccc2OCC12CCN([S+](=O)([O-])c1cccs1)CC2	/	/	/	/	19.3%	/
Cn1nc(C(=O)Nc2ccc(S(=O)(=O)N3CCCCC3)cc2)ccc1=O	16.4µM*	?	-3.0%	20.6µM*	-22.1%	-7.4%
COc1ccc(C(=O)Nc2ccc3oc(=O)ccc3c2)c(OC)c1	/	/	/	/	7.4%	/
O=C(Nc1cccc(Cl)c1)N1CCC(c2noc(COc3cccnc3)n2)CC1	/	/	/	/	20.3%	/
Cc1ccc(/C=N/n2c(COc3ccccc3)n[nH]c2=S)cc1	1.9%	4.1%	?	11.2%	-13.8%	3.16µM*
Cc1cccc(Cn2c(CN3CCC(C(=O)NC(C)C)CC3)cc3ccccc32)c1	/	?	/	23.1µM*	?	/
Cc1onc(-c2ccccc2)c1C(=O)NN=Cc1cc(Cl)cc(Cl)c1O	/	/	/	/	12.6µM*	/
CC(=O)NCC(=O)N1Cc2ccccc2CC2(CCCN2CC2CCNCC2)C1 (centres undefined)	/	/	/	/	-1.5%[6.33 µM]	/
Cc1ncccc1OC1(C(=O)NCc2n[nH]c3c2CCC3)CCNCC1	/	/	/	/	11.6%	/
O=C(N/N=C/c1cccs1)c1ccc2c(c1)OCO2	?	-10.0%	?	-25.9%	-18.7%	14.1µM*
Cc1noc(C)c1CC(=O)NCC1Cc2cc(-c3cccc(OC(F)(F)F)c3)ccc2O1 (centres undefined)	/	?	/	10.3µM*	43.2%	/
CCOC(=O)Oc1ccc2c(=O)c(Oc3ccc(CC)cc3)c(C(F)(F)F)oc2c1	/	/	/	/	1.9%	/
Cc1ccc(NC(=O)c2ccc(NS(=O)(=O)c3c(C)noc3C)cc2)cc1C	3.9%	-29.7%	11.2%	?	0.0%	16.6%
CCN1CCN(Cc2ccc(NC(=O)c3cc(NC(=O)c4cc(-c5ccc(OC)cc5)n[nH]4)cc(OC)c3)cc2C(F)(F)F)CC1	13.9%	?	?	4.61µM*	-6.8%	?
CCCCn1c(-c2ccc(Br)cc2F)nc2c1c(=O)[nH]c(=O)n2CC(C)C	?	20.6µM*	-10.1%	23.1µM*	?	6.5%
Cc1[nH]n(-c2ccc(Cl)cc2)c(=O)c1N=Nc1cccnc1	?	18.4µM*	0.2%	16.4µM*	-11.9%	?
CCOc1ccc(NC(=O)c2c(NCc3cccnc3)sc3c2CCC(C)C3)cc1 (centres undefined)	/	14.6µM*	/	14.6µM*	39.8µM*	/
